Assay results as given in PubChem BioAssay AID2669 (National Center for Advancing Translational Sciences (NCATS), 2010).
Several values for one entry are separate records, joined by “and”; a condition that tells them apart may be missing. Equal values may be shown once. Records with an inconclusive call do not appear. Activity calls are given as the source filed them. Calls come from the whole dose curve; as a rule, active = well fitted inhibition curve with a large enough effect; inconclusive = small, poorly fitted or top-dose-only effect, or effect the other way; inactive = flat fitted curve, though single readings scatter.

Test: qHTS Assay Multiplex Screening to Identify Dual Action Probes in a Cell Model of Huntington: Cytoprotection (Protease relase)
Details: PC12 HttQ103 cells, Cytotox-Glo protease release, 40 h; series mostly up to 46.1 µM; activity change, negative = inhibition: at the top concentration
Excerpt: NIH Chemical Genomics Center [NCGC]
NIH Molecular Libraries Probe Production centers Network [MLPCN]
Assay Submitter (PI): Wei Zheng
Huntington's disease is a neurodegenerative disorder caused by a trinucleotide repeat expansion in Exon 1 of the Huntingtin gene. The CAG trinucleotide encodes glutamine and polyglutamine expansions cause cell death in selective areas of the brain. Huntington polyglutamine repeats have the tendency to form aggregates which are observable in later stages of the disease. The exact nature of the aggregates, whether toxic, protective, or insignificant, is unclear.
A stable PC12 cell line containing a gene fusion of Exon 1 of the Huntingtin gene linked to GFP under the control of the inducible ecdysone promoter were used as the cell-based model of Huntington Disease for high throughput screening. Exon 1 of the Huntingtin gene contained an expansion of 103 polyglutamines (Q103) which, when expressed, caused cell death and distinct, bright GFP aggregates. The amount of cell death and the size and intensity of GFP aggregates increased over time and induction level. In the primary screen, cell death were quantified with a measurement of ATP content in the cells. A maximal 40-50% of cell death was observed when the Huntington gene was induced in this cell line.
We optimized this assay in a homogeneous 1536 well format. A quantitative high throughput screen (qHTS) was conducted on the PC12 cells which were induced to express the toxic fusion construct. Small molecules which prevented cell death were considered hits, and were further studied. The present assay is an alternate assay for cytoprotection using Promega's Cytotox-Glo reagent.
PC12 cells stably containing a construct with an ecdysone inducible promoter expressing GFP fused to the exon 1 of HTTQ103 (Huntington protein which containing a 103 ployglutamine expansion) were used.
NCGC Assay Protocol Summary:
Sequence, Parameter, Description
1, Reagent, 5 uL 1500 cells/well 1536 TC treated White clear bottom plate
2, Compound, 23 nL Tebufenozide inducer (100 nM final) to all columns
3, Compound, 23 nL 40 uM to 0.5 nM Libraries
5, Reagent, 2 ul Promega's Cytotox-Glo assay reagent
6, Detector, 4 sec integration with a Viewlux Luminescent
Media consisted of phenol red free DMEM + 5% equine serum (Hyclone # SH30072.03 ), 5% supplemented Bovine Calf Serum (Hyclone # SH30074.03 ), 1x pen/strep, no G418

Compound | Potency | activity change, negative = inhibition
Cn1nnnc1Sc1ncnc2scc(-c3ccccc3C#N)c12 | 15.8 µM (active) | –
CCC(=O)O[C@]1(C(=O)CCl)[C@@H](C)C[C@H]2[C@@H]3CCC4=CC(=O)C=C[C@]4(C)[C@@]3(F)[C@@H](O)C[C@@]21C | – | 2.63% (inactive)
C[C@@H]1CNCCN1S(=O)(=O)c1cccc2cnccc12 | – | -1.89% (inactive)
NCCCCCc1cnc[nH]1 | – | 5.49% (inactive)
O=C(Nc1ccc(Cl)cc1C(F)(F)F)C(Sc1cccc[n+]1[O-])c1ccccc1 (stereo not given) | – | 5.2% (inactive)
CCc1nc(SCC(=O)Nc2nc3c(s2)CCCC3)c2ccccc2n1 | – | -52.8% (inactive)
NC(=O)C1CCN(CCC(=O)Nc2ccc(Br)cc2)CC1 | – | -9% (inactive)
COC(=O)CNC(=O)C1CCN(C(=O)OCc2ccccc2)CC1 | 1.41 µM (active) | –
COc1cc(Cc2cnc(N)nc2N)cc(OC)c1OC | – | 15.3% (inactive)
Cn1nnnc1Sc1ncnc2scc(-c3ccc(C(=O)OC(C)(C)C)cc3)c12 | 14.1 µM (active) | –
CS(=O)(=O)c1ccc([C@H](O)[C@H](CO)NC(=O)C(Cl)Cl)cc1 | – | -5.82% (inactive)
Cc1ccc(-n2ncc(Br)c(Br)c2=O)cc1 | 12.6 µM (active) | –
COc1ccc2cc3cc(C(=O)N4CCN(c5ccccc5)CC4)oc3nc2c1 | 2.24 µM (active) | –
O=C(N/N=C/c1ccc(O)c(O)c1)c1ccc(CSc2cccc3cccnc23)cc1 | 8.91 µM (active) | –
CCN(CC)CCNc1ccc(CO)c2sc3ccccc3c(=O)c12 | 10 µM (active) | –
Cn1nnnc1Sc1ncnc2scc(-c3cc4ccccc4o3)c12 | 7.08 µM (active) | –
COc1ccc2cc3cc(C(=O)NCc4ccco4)oc3nc2c1 | 1 µM (active) | –
O=Nc1c(-c2c(O)[nH]c3ccccc23)[nH]c2ccccc12 | 631 nM (active) and 1.41 µM (active) | –
Cn1nnnc1Sc1ncnc2scc(-c3ccsc3)c12 | 7.94 µM (active) | –
C=CS(=O)(=O)c1ccc(Oc2ccc(S(=O)(=O)C=C)cc2)cc1 | 10 µM (active) | –

Compound | Potency | activity change, negative = inhibition
Cn1nnnc1Sc1ncnc2scc(-c3cnc(N)nc3)c12 | 11.2 µM (active) | –
Cn1nnnc1Sc1ncnc2scc(-c3cccc(C#N)c3)c12 | 10 µM (active) | –
CN1C(=O)CC(Sc2ncccc2C(=O)O)C1=O (stereo not given) | – | 4.06% (inactive)
Cc1cccc(-c2csc3ncnc(Sc4nnnn4C)c23)c1 | 14.1 µM (active) | –
C[C@]12CC[C@@H]3c4ccc(OC(=O)c5ccccc5)cc4CC[C@H]3[C@@H]1CC[C@@H]2O | – | 9.1% (inactive)
CC(C(=O)O)c1ccc(N2Cc3ccccc3C2=O)cc1 (stereo not given) | 2.24 µM (active) | –
Cn1nnnc1Sc1ncnc2scc(-c3cccc([N+](=O)[O-])c3)c12 | 12.6 µM (active) | –
CCOC(=O)c1sc2nc(N3CCOCC3)c3c(c2c1N)CC(C)(C)N(C)C3 | – | 10% (inactive)
Cn1nnnc1Sc1ncnc2scc(-c3ccccc3Br)c12 | 14.1 µM (active) | –
Cc1cc(NC(=O)CCS(=O)(=O)c2nc(-c3ccccc3)cc(C(F)(F)F)n2)no1 | – | 8.8% (inactive)
Cn1nnnc1Sc1ncnc2scc(-c3ccc([N+](=O)[O-])cc3)c12 | 8.91 µM (active) | –
Cn1nnnc1Sc1ncnc2scc(-c3cccc(S(C)(=O)=O)c3)c12 | 7.08 µM (active) | –
Cn1nnnc1Sc1ncnc2scc(-c3ccc4c(=O)ccoc4c3)c12 | 7.94 µM (active) | –
Cc1cc(C)n(S(=O)(=O)/C=C/c2ccccc2)n1 | – | -19.1% (inactive)
COc1ccc(-c2csc3ncnc(Sc4nnnn4C)c23)cc1 | 11.2 µM (active) | –
O=C(Nc1cccnc1)Nc1ccccc1Cl | 3.16 µM (active) | –
C#CCN(C)CCCOc1ccc(Cl)cc1Cl | – | 10.5% (inactive)
COc1ccccc1-n1nnnc1S(=O)(=O)Cc1ccc(Cl)cc1 | 14.1 µM (active) | –
CCOC(=O)c1noc(C)c1C(=O)Nc1cccc(F)c1 | 7.08 µM (active) | –
C=CCC(=O)OCCCCCCOc1ccc(C(=O)O)cc1 | 1.41 µM (active) | –
